IL1B secr inh = blocks inflammasome-driven IL-1 beta release; THP-1 LPS/ATP IL-1B secretion, AlphaLISA, 16 h; stronger effect = lower value; activity change, % at 57.5 µM; 4.7% of 360,000 active; AID 743279; in the data active = activity change below about -50%; inconclusive = mostly about -30% to -49%; also: % is scaled to controls: 0 for no effect and ±100 for the full control effect
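THP-1 cells pretreated 1 hr with compounds (up to 57.5 uM final), then stimulated with LPS (250 ng/mL final) plus ATP (1.25 mM final); secreted IL-1B measured by AlphaLISA after 16 hr, decreased signal indicating inhibition.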
TGFb SMAD3 inh = inhibitors of TGF-b signaling; HepG2 CAGA-GFP TGF-b/SMAD3 reporter, GFP fluorescence, 18 h; TGF-beta stimulated, 500 pg/mL final; Potency, µM (titrated, usually from 46.1 µM), for inactives: at the highest dose activity, negative = inhibition, actives largely listed as inhibitors; 1.2% of 410,000 active; AID 588855; also: potency is read from the fitted curve at half-maximal effect; % is scaled to controls: 0 for no effect and ±100 for the full control effect; nearly all actives have a fitted effect of over 65% in size
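GFP signal (ex488/em500-530) from TGF-beta-stimulated HEPG2 CAGA-GFP cells, 500 pg/mL final, 18 h at 37 degrees C in DMEM plus 1% FBS, normalized to unstimulated and DMSO-stimulated controls.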
TDP1 cell CPT = DT40-hTDP1 cell growth loss with CPT; Potency, µM (titrated, usually from 46.2 µM), inactives show at the top dose activity change, negative = growth inhibition, actives largely listed as inhibitors; chicken DT40 Tdp1-/-;hTDP1 cells + 20 nM CPT, ATP luminescence, 48 h; AID 686979; 12% of 420,000 active; also: potency is read from the fitted curve at half-maximal effect; % is scaled to controls: 0 for no effect and ±100 for the full control effect; nearly all actives have a fitted effect of over 55% in size
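Chicken DT40 Tdp1-/- cells complemented with human TDP1, 400 cells/well, exposed to compounds plus 20 nM camptothecin for at least 48 h at 37 C; viability read as ATP content by CellTiter-Glo luminescence.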
HepG2 tox = counter-screen for TGF-b inhibitors: cytotoxicity in HepG2 cells; AID 588856; Potency, µM (top dose mostly 46.1 µM), without a hit: at the highest dose activity change, negative = cytotoxicity, usual class: cytotoxic; HepG2 CAGA-GFP viability, ATP luminescence, 18 h; 0.76% of 410,000 active; also: potency is read from the fitted curve at half-maximal effect
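CellTiter-Glo luminescence gave cytotoxicity after 18 hours at 37 degrees C. The cells were HepG2 CAGA-GFP in 1% FBS DMEM, stimulated with 500 pg/mL TGF-beta after compound addition. %Activity was normalised to no-cell wells (complete cell-killing) and DMSO (no toxicity), and curves were fitted and classified.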
DT40 TDP1 no CPT = qHTS for Inhibitors of human tyrosyl-DNA phosphodiesterase 1 (TDP1): qHTS in cells in absence of CPT; AID 686978, 2013; 15% of 420,000 active; Potency, µM (series often up to 46.2 µM), without a hit: at the highest dose activity change, negative = growth inhibition, most hits filed as inhibitors; DT40 Tdp1-/- hTDP1 cells, no CPT, ATP luminescence, 48 h; also: potency is read from the fitted curve at half-maximal effect; % is scaled to controls: 0 for no effect and ±100 for the full control effect; nearly all actives have a fitted effect of over 55% in size
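A cellular qHTS used chicken DT40 cells lacking endogenous Tdp1 but carrying stably transfected human TDP1. Compounds were applied without camptothecin, and cell growth kinetics were judged by ATP-dependent luminescence after ≥48 hr.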
ASM inhibitor = blocks human secretory acid sphingomyelinase. P17405. placental ASM, HMU-PC fluorogenic substrate, 60 min. Potency, µM (titrated, usually from 57.5 µM), inactives show at the top dose activity change, negative = inhibition, hits mostly inhibitors. 0.006% of 340,000 active. AID 504937; also: potency is read from the fitted curve at half-maximal effect
Target sequence (P17405 47-631 limits assumed): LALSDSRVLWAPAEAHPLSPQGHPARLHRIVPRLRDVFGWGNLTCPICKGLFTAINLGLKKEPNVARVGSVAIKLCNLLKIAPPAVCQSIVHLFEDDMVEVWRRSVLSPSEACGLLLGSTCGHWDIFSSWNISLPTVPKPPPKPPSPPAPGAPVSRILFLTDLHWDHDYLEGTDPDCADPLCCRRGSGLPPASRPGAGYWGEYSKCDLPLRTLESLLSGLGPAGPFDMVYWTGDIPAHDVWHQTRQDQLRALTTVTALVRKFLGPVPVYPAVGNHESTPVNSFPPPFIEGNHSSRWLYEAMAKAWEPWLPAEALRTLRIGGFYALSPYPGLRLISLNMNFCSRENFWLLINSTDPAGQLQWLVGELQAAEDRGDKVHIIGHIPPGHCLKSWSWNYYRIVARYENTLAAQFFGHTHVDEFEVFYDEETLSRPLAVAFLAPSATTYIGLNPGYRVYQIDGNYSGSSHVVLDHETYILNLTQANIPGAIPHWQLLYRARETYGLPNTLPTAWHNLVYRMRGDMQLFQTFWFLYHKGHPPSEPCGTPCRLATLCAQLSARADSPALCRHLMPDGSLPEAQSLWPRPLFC
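Human placenta-derived ASM enzyme was preincubated with compound for 10 minutes at room temperature, then given fluorogenic substrate HMU-PC0 (9 uM final) for 60 minutes at 37 °C; a pH 10 stop preceded fluorescence reading at Ex 386/Em 447 nm.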
Starred values were filed as active, the others as inactive; i = inactive; ? = inconclusive; nt = no result shown; ! = not active in a repeat; [ ] = remark or other dose. Rows were chosen to be rich in hits. Some 19% of all compounds tested hit in one or more screens of this group. Unless noted, calls follow the shape of the dose curve; as a rule, active = well fitted curve in the direction sought with a large enough effect; inconclusive = small, poorly fitted or top-dose-only effect, or another doubt; inactive = no such curve, though single readings can be large; an effect the other way counts as inactive or inconclusive.

SMILES	IL1B secr inh	TGFb SMAD3 inh	TDP1 cell CPT	HepG2 tox	DT40 TDP1 no CPT	ASM inhibitor
O=C(Cn1c(NCCO)nc2ccccc21)c1ccc(F)cc1	-4	5%	-13%	0%	-12%	-1%
CCOc1ccccc1N(CC(=O)NC1CCCCC1)S(=O)(=O)c1ccc(C)cc1	-23	8%	?	-1%	21µM*	-4%
Cc1cccc(C(=O)Nc2c(C(=O)N3CCN(c4ccc(F)cc4)CC3)oc3ccccc23)c1	nt	-14%	?	-13%	?	nt
CCOC(=O)C(C)On1c(-c2cccc(Cl)c2)nc2ccc([N+](=O)[O-])cc21 (stereo unspecified)	-17	?	?	-29%	21µM*	-9%
Oc1ccc(Cn2ccnc2)c2cccnc12	161	-23%	13%	-37%	?	2%
COc1ccc(C=O)cc1Cn1c(C)cc(C)c(C#N)c1=O	31	0%	16µM*	-16%	16µM*	1%
CC(C)(C)[C@]1(O)CCN2C[C@H]3c4ccccc4CCc4cccc(c43)[C@@H]2C1	-16	-9%	8.2µM*!	-33%	12µM*	3%
CC(C)Cn1c(N)c(C(=O)COC(=O)c2cnc(Cl)c(Cl)c2)c(=O)n(C)c1=O	-25	-6%	18µM*	18%	?	-10%
Cc1ccc(OCC(=O)N/N=C/c2cccc3cccnc23)cc1	99	-11%	23µM*	-36%	26µM*	-9%
COc1ccc(CCNC(=O)CSc2nnc3ccccn23)cc1	0	0.45µM*	0%	3%	-19%	-2%
COc1ccc(SC[C@H](Cc2ccccc2)N2CC[C@@H](O)CCC2=O)cc1	14	7%	?	-69%	?	2%
CC(C)(C)c1ccc(OCCC(=O)OCC(=O)N2c3ccccc3NC(=O)C2(C)C)cc1	-4	8%	?	-2%	?	-4%
CCOC(=O)C1(C#N)C(=O)CSC1=Nc1ccccc1Cl (stereo unspecified)	-7	-1%	11%	-6%	?	nt
CCOC(=O)CC1CCCCN1C(=O)CCCn1nnnc1CN1CCC(C)CC1 (stereo unspecified)	14	?	?	1%	-13%	2%
CCOCCCNC(=O)c1ccc2c(c1)N(Cc1ccccc1)C(=O)CS2=O (stereo unspecified)	9	5%	2%	10%	4%	2%
CC(=O)c1ccc[n+](CC(=O)NC(C)c2ccccc2)c1 (stereo unspecified)	20	2%	22%	-2%	3%	1%
Cc1cc2oc(=O)sc2cc1NS(=O)(=O)c1cccc2cccnc12	-69*	-2%	?	5%	-27%	-4%
COc1cc(OC)c2ccc(=O)oc2c1C(CC(=O)N1CCCC1)c1ccc(N(C)C)cc1 (stereo unspecified)	-4	-17%	?	-11%	?	3%
COc1ccc(NC(=O)c2ccc(N3C(=O)C4CC=C(Cl)CC4C3=O)cc2)cc1 (stereo unspecified)	41	4%	-26%	-2%	29µM*	2%
CCOC(=O)C1(CCOc2ccccc2)CCN(Cc2ccc(O)c(OC)c2)CC1	-28	-9%	?	-49%	18µM*	0%
C(=N\Nc1ccc2nncn2n1)/c1ccccn1	nt	2%	12µM*	-1%	23µM*	-1%
COc1ccc(OC)c(CN2C(=O)CN(S(C)(=O)=O)CC2(C)C(=O)NCc2ccccc2)c1 (stereo unspecified)	32	nt	13%	nt	2%	nt
COc1cc(=O)n2c(c1C(=O)N(C)Cc1nonc1C)CCN(Cc1cc(C)ccc1C)CC2	nt	nt	-1%[9.04 µM]	nt	-30%	nt
COc1ccc(CCn2c(N)c(C(=O)NCc3ccco3)c3nc4ccccc4nc32)cc1	-86*	?	12µM*	-42%	13µM*	i
CCOc1cc2sc(N3CCC(C(=O)NCCCN4CCCC4=O)CC3)nc2cc1Br	9	?	?	-40%	?	-7%
SMILES	IL1B secr inh	TGFb SMAD3 inh	TDP1 cell CPT	HepG2 tox	DT40 TDP1 no CPT	ASM inhibitor
O=C(NC1CCCC1)C(c1ccc(F)cc1)N(Cc1ccc(F)cc1)C(=O)c1ccn[nH]1 (stereo unspecified)	-6	-2%	9%	4%	-20%	1%
O=C(COc1ccc(Br)cc1)N1CCOCC1	-7	-3%	-11%	-24%	-16%	3%
COc1ccccc1N1CCN(C(=O)CCNS(=O)(=O)c2ccc3c(c2)CCN3C(=O)C2CC2)CC1	nt	-16%	16µM*	-28%	23µM*	nt
COc1cccc(Cn2c(=O)n(-c3cccc(Cl)c3)c(=O)c3c4c(sc32)CN(C(C)=O)CC4)c1	nt	?	?	-35%	18µM*	nt
CCCCN(C)c1c(C)nc2ccc(C(=O)N(C)Cc3ccco3)cn12	-3	-28%	?	-16%	18µM*	nt
CCOC(=O)CS(=O)(=O)c1nc(-c2ccccc2)cc(C(F)(F)F)n1	-125*	?	0.65µM*	-90%	1.6µM*	-3%
COC(=O)c1c(NC(=O)c2ccc(S(=O)(=O)N3CCC(C)CC3)cc2)sc2c1CCN(C)C2	nt	46%	?	-47%	?	nt
COc1ccc(/C=C/c2cc[n+](C(=O)Cc3ccccc3)cc2)cc1	-108*	0%	3.3µM*	3%	2.3µM*	60%
Cc1ccc(C(=O)NCCN(C)C)cc1C	-8	-2%	0%	1%	-13%	1%
COc1ccccc1C1CN(c2ccccc2)N=C1c1cccs1 (stereo unspecified)	22	2%	?	-53%	?	i
c1cncc(CNc2ncncc2-c2ccoc2)c1	nt	nt	?	nt	-23%	nt
Cc1[nH]n(-c2ccccc2)c(=O)c1N=Nc1nccs1	53	?	18µM*	-27%	23µM*	-3%
Cc1ccc(S(=O)(=O)NC2CC(=O)N(c3ccc4c(c3)OCCO4)C2)cc1 (stereo unspecified)	10	-2%	?	0%	?	3%

Screens: PubChem BioAssay, National Center for Advancing Translational Sciences (NCATS)
